Laboratory results published in PubChem BioAssay (NCI).
This is part of a sample that, as a whole, favours compounds with a hit. Of some 83,000 tested, about 20% had one in any assay.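 Activity criterion: percent growth below 10, measured after cells in 96-well plates were exposed to a single compound concentration for 48 hours.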 The source made the active and inactive calls.

Columns and labels:
Assay in all cases: NCI-60 one-dose screen, 48 h (100 = growth as untreated, 0 = no growth, -100 = all killed)
Conditions in all cases: 10 µM unless noted
SK-MEL-2 melanoma = tested on: SK-MEL-2 melanoma
EKVX NSCLC = tested on: EKVX NSCLC
SN12C renal = tested on: SN12C renal
UO-31 renal = tested on: UO-31 renal
TK-10 renal = tested on: TK-10 renal
ACHN renal = tested on: ACHN renal
CAKI-1 renal = tested on: CAKI-1 renal
A498 renal = tested on: A498 renal
CCRF-CEM leukemia = tested on: CCRF-CEM leukemia
MOLT-4 leukemia = tested on: MOLT-4 leukemia
SR leukemia = tested on: SR leukemia
RPMI-8226 leukemia = tested on: RPMI-8226 leukemia
OVCAR-8 ovarian = tested on: OVCAR-8 ovarian
OVCAR-5 ovarian = tested on: OVCAR-5 ovarian
OVCAR-4 ovarian = tested on: OVCAR-4 ovarian
SK-OV-3 ovarian = tested on: SK-OV-3 ovarian
IGROV1 ovarian = tested on: IGROV1 ovarian
OVCAR-3 ovarian = tested on: OVCAR-3 ovarian
NCI/ADR-RES ovarian = tested on: NCI/ADR-RES ovarian
HS 578T breast = tested on: HS 578T breast

Measured: growth

C(=C\c1cc(/C=C/c2ccccc2)c2ccccc2n1)/c1ccccc1
inactive: SK-MEL-2 melanoma 122% | EKVX NSCLC 100% | SN12C renal 76.8% | UO-31 renal 88.5% | TK-10 renal 106% | ACHN renal 107% | CAKI-1 renal 94.2% | A498 renal 132% | CCRF-CEM leukemia 60.8% | MOLT-4 leukemia 32.1% | SR leukemia 36.7% | RPMI-8226 leukemia 25.3% | OVCAR-8 ovarian 78.4% | OVCAR-5 ovarian 136% | OVCAR-4 ovarian 98.6% | SK-OV-3 ovarian 121% | IGROV1 ovarian 118% | OVCAR-3 ovarian 103% | NCI/ADR-RES ovarian 69.7%

CN(C)CCn1c2ccccc2c2nc3ccc([N+](=O)[O-])cc3nc21
active: SK-MEL-2 melanoma -10.6% | SN12C renal -9.41% | UO-31 renal -47.6% | TK-10 renal -1.22% | ACHN renal -40.8% | CAKI-1 renal -23.8% | A498 renal -41.7% | MOLT-4 leukemia 8.56% | OVCAR-8 ovarian -15.6% | OVCAR-5 ovarian -0.168% | SK-OV-3 ovarian 8.18% | IGROV1 ovarian 4.78% | OVCAR-3 ovarian 7.62% | NCI/ADR-RES ovarian 8.38%
inactive: EKVX NSCLC 17.3% | CCRF-CEM leukemia 17.6% | SR leukemia 13% | RPMI-8226 leukemia 20.3% | OVCAR-4 ovarian 16.6% | HS 578T breast 10.1%

C/C(=N\N=C1/C(=O)Nc2ccccc21)c1ccc2c(c1)Nc1ccccc1S2
inactive: SK-MEL-2 melanoma 80.5% | EKVX NSCLC 43.7% | SN12C renal 42.1% | UO-31 renal 34.4% | TK-10 renal 78.7% | ACHN renal 56.1% | CAKI-1 renal 49.4% | A498 renal 28.2% | CCRF-CEM leukemia 45.8% | MOLT-4 leukemia 11.4% | SR leukemia 44.5% | RPMI-8226 leukemia 38.7% | OVCAR-8 ovarian 56% | OVCAR-5 ovarian 83.7% | OVCAR-4 ovarian 37.4% | SK-OV-3 ovarian 101% | IGROV1 ovarian 45.6% | OVCAR-3 ovarian 34.9% | HS 578T breast 72.1% | NCI/ADR-RES ovarian 59.4%

COc1cc(/C=C/C(=O)c2ccccc2)ccc1Oc1nc(Nc2ccc(F)cc2)nc(N(C)C)n1
inactive: EKVX NSCLC 38.6% | UO-31 renal 27.3% | TK-10 renal 89.8% | CAKI-1 renal 37.5% | A498 renal 48.8% | OVCAR-8 ovarian 22.1% | OVCAR-5 ovarian 49.1% | OVCAR-4 ovarian 27.7% | SK-OV-3 ovarian 79.7% | IGROV1 ovarian 48.8% | OVCAR-3 ovarian 39.4% | HS 578T breast 36.2% | NCI/ADR-RES ovarian 11.3%
active: SK-MEL-2 melanoma -38% | SN12C renal -5.73% | ACHN renal -4.12% | CCRF-CEM leukemia 9.17% | MOLT-4 leukemia 7.1% | SR leukemia 1.38% | RPMI-8226 leukemia -8.57%

Cc1c(C(=O)NNC(=O)c2ccc(Cl)cc2)nnn1-c1ccc(Br)cc1
inactive: SK-MEL-2 melanoma 107% | EKVX NSCLC 99.4% | SN12C renal 102% | UO-31 renal 75.9% | TK-10 renal 95.4% | ACHN renal 102% | CAKI-1 renal 87.9% | A498 renal 139% | CCRF-CEM leukemia 90.3% | MOLT-4 leukemia 85.4% | SR leukemia 84.3% | RPMI-8226 leukemia 98.2% | OVCAR-8 ovarian 103% | OVCAR-5 ovarian 95.2% | OVCAR-4 ovarian 96.5% | SK-OV-3 ovarian 90.2% | IGROV1 ovarian 105% | OVCAR-3 ovarian 115% | NCI/ADR-RES ovarian 97.5%

COc1cc(CNC(=O)/C=C/c2ccc3c(c2)OCO3)ccc1OCc1cn(-c2cccc(C(F)(F)F)c2)nn1
inactive: SK-MEL-2 melanoma 54% | SN12C renal 21.4% | TK-10 renal 19.9% | A498 renal 57.7% | CCRF-CEM leukemia 52.2% | MOLT-4 leukemia 48.8% | SR leukemia 41.5% | RPMI-8226 leukemia 40.9% | OVCAR-5 ovarian 36.6% | OVCAR-4 ovarian 34.9% | SK-OV-3 ovarian 47.4% | IGROV1 ovarian 44.7% | OVCAR-3 ovarian 42.9%
active: EKVX NSCLC 6.68% | UO-31 renal -4.4% | ACHN renal 0.888% | CAKI-1 renal 6.02% | OVCAR-8 ovarian -9.92% | NCI/ADR-RES ovarian 4.67%

COC(OC)C1=C(C)OC(N)=C(C#N)C12C(=O)Nc1ccccc12 (stereo not given)
inactive: SK-MEL-2 melanoma 96.2% | EKVX NSCLC 99.7% | SN12C renal 93.3% | UO-31 renal 70.3% | TK-10 renal 161% | ACHN renal 84.9% | CAKI-1 renal 108% | A498 renal 125% | CCRF-CEM leukemia 54.6% | MOLT-4 leukemia 95.9% | SR leukemia 73% | RPMI-8226 leukemia 94.3% | OVCAR-8 ovarian 91.9% | OVCAR-5 ovarian 112% | OVCAR-4 ovarian 101% | SK-OV-3 ovarian 111% | IGROV1 ovarian 92% | OVCAR-3 ovarian 101% | HS 578T breast 95.4% | NCI/ADR-RES ovarian 99.2%

COc1ccc2[nH]cc(-c3nnc(N)nc3-c3cn(C)c4ncc(Br)cc34)c2c1
inactive: SK-MEL-2 melanoma 61.1% | EKVX NSCLC 88.7% | SN12C renal 60.2% | UO-31 renal 49.4% | TK-10 renal 46.3% | ACHN renal 50.8% | CAKI-1 renal 43.9% | A498 renal 45.5% | CCRF-CEM leukemia 66.8% | MOLT-4 leukemia 56.6% | SR leukemia 49.6% | RPMI-8226 leukemia 74.5% | OVCAR-8 ovarian 75.8% | OVCAR-5 ovarian 84.8% | OVCAR-4 ovarian 69.1% | SK-OV-3 ovarian 95.2% | IGROV1 ovarian 58.4% | OVCAR-3 ovarian 65.7% | HS 578T breast 55.7% | NCI/ADR-RES ovarian 83.5%

O=c1cc(-c2ccccc2)oc2cc(OCCCC[P+](c3ccccc3)(c3ccccc3)c3ccccc3)cc(O)c12
active: SK-MEL-2 melanoma -94.1% | EKVX NSCLC -97.6% | SN12C renal -49.5% | UO-31 renal -97.1% | TK-10 renal -81.8% | ACHN renal -100% | CAKI-1 renal -97.1% | A498 renal -83.3% | CCRF-CEM leukemia -75.9% | MOLT-4 leukemia -41.7% | SR leukemia -39.8% | RPMI-8226 leukemia -66.7% | OVCAR-8 ovarian -61.1% | OVCAR-5 ovarian -97.7% | OVCAR-4 ovarian -69.1% | SK-OV-3 ovarian -83.4% | IGROV1 ovarian -75.7% | OVCAR-3 ovarian -94% | HS 578T breast -35.2% | NCI/ADR-RES ovarian -68.3%

CC1=C(C(=O)OCc2ccccc2)C(c2ccc(-n3cncn3)cc2)n2c(nc3ccccc32)N1 (stereo not given)
inactive: SK-MEL-2 melanoma 80.6% | EKVX NSCLC 48.4% | SN12C renal 72.9% | UO-31 renal 51.6% | TK-10 renal 89.7% | ACHN renal 51.3% | CAKI-1 renal 42.8% | A498 renal 79.8% | CCRF-CEM leukemia 16.1% | MOLT-4 leukemia 36.6% | SR leukemia 18% | RPMI-8226 leukemia 35.4% | OVCAR-8 ovarian 86.6% | OVCAR-5 ovarian 79.3% | OVCAR-4 ovarian 83.2% | SK-OV-3 ovarian 73.8% | IGROV1 ovarian 62.2% | OVCAR-3 ovarian 24.2% | NCI/ADR-RES ovarian 41.5%

COc1cc2oc(-c3cccc(NC(=O)[C@H](Cc4ccccc4)NC(=O)OC(C)(C)C)c3)cc(=O)c2c(OC)c1OC
inactive: SK-MEL-2 melanoma 20.9% | EKVX NSCLC 55.9% | SN12C renal 32% | UO-31 renal 18.2% | TK-10 renal 45.2% | ACHN renal 18.1% | CAKI-1 renal 31.7% | A498 renal 77.9% | CCRF-CEM leukemia 32% | SR leukemia 22.5% | RPMI-8226 leukemia 22.7% | OVCAR-8 ovarian 26.7% | OVCAR-5 ovarian 80.8% | OVCAR-4 ovarian 41.4% | SK-OV-3 ovarian 78.7% | IGROV1 ovarian 32.7% | OVCAR-3 ovarian 36.3% | HS 578T breast 16.4% | NCI/ADR-RES ovarian 29.6%
active: MOLT-4 leukemia 9.42%

O=C(c1ccc(OCCN2CCOCC2)cc1)C1[C@H](c2ccc(Cl)cc2)[C@@H](c2ccccc2)NC12C(=O)Nc1ccc(Cl)cc12 (stereo not given in full)
active: ACHN renal 9.92% | MOLT-4 leukemia -28.2% | SR leukemia -46.3%
inactive: SK-MEL-2 melanoma 35% | EKVX NSCLC 23.1% | SN12C renal 13.5% | UO-31 renal 19.1% | TK-10 renal 49.7% | CAKI-1 renal 14.8% | A498 renal 88% | CCRF-CEM leukemia 31% | RPMI-8226 leukemia 15.5% | OVCAR-8 ovarian 39% | OVCAR-5 ovarian 50.5% | OVCAR-4 ovarian 48.3% | SK-OV-3 ovarian 50.1% | IGROV1 ovarian 24% | OVCAR-3 ovarian 40.4% | HS 578T breast 59.1% | NCI/ADR-RES ovarian 24.5%

O=C(/C=C/c1cccc(OCc2ccc(F)cc2)c1)c1nc2ccccc2[nH]1
active: CCRF-CEM leukemia 6.9% | MOLT-4 leukemia -11.2% | SR leukemia -44% | RPMI-8226 leukemia -50.4%
inactive: SK-MEL-2 melanoma 104% | EKVX NSCLC 38% | SN12C renal 76.9% | UO-31 renal 69.4% | TK-10 renal 79% | ACHN renal 78.9% | CAKI-1 renal 67.3% | A498 renal 112% | OVCAR-8 ovarian 83.2% | OVCAR-5 ovarian 122% | OVCAR-4 ovarian 62.5% | SK-OV-3 ovarian 92.9% | IGROV1 ovarian 93.5% | OVCAR-3 ovarian 68.2% | NCI/ADR-RES ovarian 72.5%

N=C1N=C(SCc2nc3ccccc3[nH]2)NC(=O)/C1=C/c1ccc(Cl)cc1
inactive: SK-MEL-2 melanoma 105% | EKVX NSCLC 106% | SN12C renal 98.6% | UO-31 renal 70.5% | TK-10 renal 143% | ACHN renal 99.6% | CAKI-1 renal 85.9% | A498 renal 122% | CCRF-CEM leukemia 100% | MOLT-4 leukemia 99.5% | SR leukemia 98.7% | RPMI-8226 leukemia 96.9% | OVCAR-8 ovarian 102% | OVCAR-5 ovarian 113% | OVCAR-4 ovarian 95.6% | SK-OV-3 ovarian 111% | IGROV1 ovarian 110% | OVCAR-3 ovarian 114% | HS 578T breast 98.3% | NCI/ADR-RES ovarian 100%

NS(=O)(=O)c1ccc(NNC(=O)CCC(=O)c2ccccc2)cc1
inactive: SK-MEL-2 melanoma 107% | EKVX NSCLC 103% | SN12C renal 92.5% | UO-31 renal 84% | TK-10 renal 109% | ACHN renal 101% | CAKI-1 renal 90.2% | A498 renal 94.2% | CCRF-CEM leukemia 75.1% | MOLT-4 leukemia 89.8% | SR leukemia 86.8% | RPMI-8226 leukemia 105% | OVCAR-8 ovarian 101% | OVCAR-5 ovarian 112% | OVCAR-4 ovarian 99.2% | SK-OV-3 ovarian 104% | IGROV1 ovarian 102% | OVCAR-3 ovarian 114% | HS 578T breast 94.7% | NCI/ADR-RES ovarian 109%
